Measured values published in PubChem BioAssay (NCI).
About 83,000 compounds went through this panel and 20% of them were active in at least one assay; those are over-represented in the sample as a whole.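 Single-concentration screen, 48 h exposure, 96-well plates. Endpoint: percent growth. Below 10 = active.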 Unmarked numbers belong to inactive results. Calls of active or inactive are those of the source.

Each compound was assayed on MDA-MB-468 breast (assay: NCI-60 one-dose screen, 48 h (100 = growth as untreated, 0 = no growth, -100 = all killed)). Settings: 10 µM unless noted.

SMILES | growth
NC1=C(Cl)C(=O)c2ccccc2C1=O | 36.5%
CC(C)N=C(N)/N=C(\N)Nc1ccc2ccc3ccccc3c2c1 | -91.1% (active)
Cn1c(=O)c2c(-c3ccccc3F)n(-c3ccc4c(c3)OCO4)cc2n(C)c1=O | 83.2%
COc1ccc(-c2cc(-c3ccccc3)nc(SCCCC(=O)NO)n2)cc1OC | -2.2% (active)
CC(Nc1c(C#N)cnc2ccc(-c3cncc(O)c3)cc12)c1ccccc1 (centres undefined) | -37% (active)
Cc1ccc(-[n+]2c3cc(N)c(C)cc3nc3cc(C)c(Nc4ccccc4)cc32)cc1 | -86.2% (active)
CCOC(=O)c1nnn(Cc2cc(=O)oc3c2ccc2ccccc23)c1C | 103%
Oc1ccc(CSc2nnc(-c3ccc(Cl)cc3)o2)c2cccnc12 | 26.3%
c1ccc(CCc2ccccc2-c2cc(-c3ccccc3)on2)cc1 | 93.8%
